# Source: PubChem BioAssay (National Center for Advancing Translational Sciences (NCATS))
# In the library only some 19% were active in any assay of this set; here they are far more common.
# Giardia kill – kills Giardia lamblia | Giardia lamblia trophozoite viability | activity change, % at 7.66 µM, hits read low | 0.15% of 340,000 active | AID 540267; in the data active = activity change below about -80%; inconclusive = between about -30% and that limit;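 note: parasites exposed to compound for two days anaerobically before the ATP read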
#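 Anaerobic 48 hrs incubation at 37 deg C of 100 trophozoites/well with test compounds; ATPLite 1-Step luminescence, 15-30 min RT, reports cellular ATP as viability.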
# TDP1 block – blocks human tyrosyl-DNA phosphodiesterase 1; Q9NUW8; recombinant TDP1, AlphaScreen DNA substrate cleavage; Potency, µM (titrated, usually from 130 µM), inactives show at the highest dose activity change, negative = inhibition, hits mostly inhibitors; 0.28% of 350,000 active; note: potency is the fitted concentration of half-maximal effect; nearly all actives have a fitted effect of over 40% in size
# Target sequence (Q9NUW8 whole entry, looked up): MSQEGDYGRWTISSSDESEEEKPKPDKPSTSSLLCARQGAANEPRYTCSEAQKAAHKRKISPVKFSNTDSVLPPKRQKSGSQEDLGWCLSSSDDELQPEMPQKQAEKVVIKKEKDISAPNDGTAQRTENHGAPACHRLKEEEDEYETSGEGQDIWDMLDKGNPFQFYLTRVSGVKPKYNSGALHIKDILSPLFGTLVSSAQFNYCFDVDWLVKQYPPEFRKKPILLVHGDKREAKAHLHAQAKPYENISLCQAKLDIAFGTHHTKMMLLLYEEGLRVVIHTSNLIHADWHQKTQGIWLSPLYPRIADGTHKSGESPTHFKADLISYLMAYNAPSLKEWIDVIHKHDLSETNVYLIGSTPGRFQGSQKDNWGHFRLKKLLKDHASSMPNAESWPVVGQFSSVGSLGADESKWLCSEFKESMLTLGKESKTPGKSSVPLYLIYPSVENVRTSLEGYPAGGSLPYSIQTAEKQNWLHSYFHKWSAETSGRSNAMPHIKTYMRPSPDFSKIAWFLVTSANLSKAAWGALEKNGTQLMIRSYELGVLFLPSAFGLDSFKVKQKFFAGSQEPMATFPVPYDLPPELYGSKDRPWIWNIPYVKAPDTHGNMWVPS
#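 Recombinant E. coli-expressed Tdp1 (1 nM) preincubated with compound 15 min at RT, then 5'-biotin/3'-phosphotyrosine-FITC DNA substrate (15 nM) added for 5 min. AlphaScreen beads (10 ug/ml) added, 10 min RT; tyrosine-FITC cleavage read as signal loss.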
# ELG1 DNA repair – inhibitors of ELG1-dependent DNA repair in HEK293T cells; HEK293T ELG1-luciferase reporter, luminescence, 16 h; DNA damage induced by 5-fluorouridine; Potency, µM (doses to about 46.1 µM), inactives show at the top dose activity change, negative = inhibition, usual class: inhibitors; 2.3% of 330,000 active; AID 504467; note: potency is the fitted concentration of half-maximal effect; nearly all actives have a fitted effect of over 55% in size
#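 Cells (2,000 per well) received 5-fluorouridine plus test compound or DMSO and were incubated 16 hr at 37 °C, 5% CO2. Luciferase activity was read by luminescence 30 min after ONE-Glo addition; signal suppression marked inhibition of damage-induced ELG1 function.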
# TDP1 cell noCPT – qHTS for Inhibitors of human tyrosyl-DNA phosphodiesterase 1 (TDP1): qHTS in cells in absence of CPT | DT40 Tdp1-/- hTDP1 cells, no CPT, ATP luminescence, 48 h | Potency, µM (titrated, usually from 46.2 µM), for the others: at the top dose activity change, negative = growth inhibition, hits mostly inhibitors | 15% of 420,000 active; note: potency is the fitted concentration of half-maximal effect; nearly all actives have a fitted effect of over 55% in size
#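 Cells were dispensed at 400 per well, compounds added by pin tool, plates incubated ≥48 hr at 37 °C, then CellTiter-Glo added for 30 min at room temperature before luminescence reading. Line: DT40 Tdp1-/- complemented with hTDP1; camptothecin omitted.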
# TDP1 cell CPT – growth inhibition of DT40 Tdp1-/-;hTDP1 cells with camptothecin (screen for TDP1 inhibitors). Potency, µM (doses to about 46.2 µM), for the others: at the top dose activity change, negative = growth inhibition, hits mostly inhibitors. chicken DT40 Tdp1-/-;hTDP1 cells + 20 nM CPT, ATP luminescence, 48 h. 12% of 420,000 active; note: potency is the fitted concentration of half-maximal effect; nearly all actives have a fitted effect of over 55% in size
#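 Chicken DT40 Tdp1-/- cells stably complemented with human TDP1 were seeded at 400 cells/well in medium containing 20 nM camptothecin, exposed to pin-transferred compounds, and grown at 37 °C for at least 48 hr. Viability was read as ATP luminescence.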
# IL-1B inflam inh – inflammasome signaling inhibition, IL-1 beta readout | THP-1 LPS/ATP IL-1B secretion, AlphaLISA, 16 h; stronger effect = lower value | activity change, % at 57.5 µM | 4.7% of 360,000 active; in the data active = activity change below about -50%; inconclusive = mostly about -30% to -49%
#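 Secreted IL-1B measured by AlphaLISA bead assay after 16 h compound exposure of THP-1 cells; compounds (final up to 57.5 uM) added 1 h before LPS (250 ng/mL) and ATP (1.25 mM) stimulation; lower signal means less secretion.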
# Active calls of the source: *; ? = inconclusive; nt = no result shown; [ ] = remark or other dose. Unless noted, calls come from the whole dose curve; as a rule, active = well fitted curve in the direction sought with a large enough effect; inconclusive = small, poorly fitted or top-dose-only effect, or another doubt; inactive = no such curve, though single readings can be large; an effect the other way counts as inactive or inconclusive. % is set by controls: 0 for no effect and ±100 for the full control effect.
SMILES,Giardia kill,TDP1 block,ELG1 DNA repair,TDP1 cell noCPT,TDP1 cell CPT,IL-1B inflam inh
CCOc1ccc(CCNC(=O)CCCc2nnc3n(CC(C)C)c(=O)c4sccc4n23)cc1,nt,8%,nt,18µM*,?,nt
CCOc1ccc(C(=O)N/N=C/c2cc(Cl)ccc2[N+](=O)[O-])cc1,24,3%,8%,-25%,5%,-14
O=C(Nc1cccc(C(=O)N2CCCCC2)c1)c1ccc(Cl)cc1,-4,1%,2%,21µM*,?,16
Cc1ccc(C(=O)NCC(=O)OC(C)C(=O)NC2CCCCC2C)cc1C (stereo unspecified),-7,nt,21%,-13%,11%,21
Cc1cc(C)cc(NC(=O)c2ccc(S(=O)(=O)C(F)F)cc2)c1,5,2%,-12%,?,3%,-87*
Cc1c(Cc2ccccc2)sc(NC(=O)Cc2ccccc2)c1C(N)=O,-7,nt,nt,?,?,-19
FC(F)(F)c1cc(CCN2CCNC[C@H]2Cc2cccc3ccccc23)cc(C(F)(F)F)c1,-11,nt,?,8.2µM*,8.2µM*,-105*
Cc1ccc(C2CC(c3ccc(Cl)cc3)=NNC2=O)cc1 (stereo unspecified),-5,-2%,?,?,-12%,-13
Cc1ccc(Cl)cc1N1CCN(C(=O)C(C)n2ncn3cccc3c2=O)CC1 (stereo unspecified),26,3%,-19%,23µM*,18µM*,-23
CS(=O)(=O)N1CCCCC1c1cc(C(=O)Nc2ccccc2)no1 (stereo unspecified),nt,nt,nt,0%,-5%,-19
C=CCn1c(-c2cccs2)nc2ccccc21,-1,2%,26%,21µM*,-23%,-20
COc1cccc2c3cccc(OC)c3c3[nH]cnc3c12,-27,nt,nt,7.3µM*,?,-102*
O=C(C[C@@H]1C/C=C\CC[C@@H](Cc2ccc(F)cc2)C(=O)OC[C@@H](Cc2ccccc2)NC1=O)NCCO,-23,1%,-4%,?,15µM*,11
CCCCOc1ccc(C(=O)N/C(=C/C=C/c2ccccc2)C(=O)NC)cc1,-19,-5%,?,-19%,26µM*,-21
O=C(N/N=C(\Cc1ncc[nH]1)c1ccccc1)c1ccccc1,nt,0%,?,nt,nt,nt
COc1ccc(CCNC(=O)CCCn2c(=O)c3cccn3c3ccccc32)cc1OC,nt,5%,nt,13µM*,16µM*,nt
C[C@@H]1C(=O)O[C@H]2[C@H](O)[C@@]34[C@H]5CC(C(C)(C)C)[C@]36[C@H](OC(=O)[C@H]6O)O[C@]4(C(=O)O5)[C@@]12O (stereo partly specified),nt,3%,nt,nt,nt,nt
CCOC(=O)/C(C#N)=C1/C=CN(Cc2ccccc2)C=N1,-12,5%,15%,1%,-2%,-5
CCN(CC)CC#CCC(C)(c1ccccc1)c1ccccc1,4,6%,-22%,16µM*,?,?
Cc1ccc(N2CC(=O)N(NC(=O)c3sc4nc(C)cc(C)c4c3N)CC2=O)cc1,3,nt,3%,7%,6%,8
COc1ccc(C2=C/C(=C\c3ccc(OC(C)=O)cc3)C(=O)O2)cc1,-23,5%,3%,-21%,-20%,-7
COc1cc2c(C#N)c(N3CCCCC3)nc(N)c2c(N)n1,-8,-1%,?,13µM*,9.2µM*,?
CCOc1ccc(NC(=O)c2ccc3nc(C(C)C)oc3c2)cc1,nt,1%,nt,16µM*,21µM*,nt
C[C@H](O)[C@@H]1CN2CCc3c([nH]c4ccccc34)[C@@H]2C[C@@H]1N(C)C(=O)Nc1ccccc1,nt,nt,nt,?,?,-28
Cc1cc2c(nc1C)CCCCN2C[C@H](C)O/N=C\[C@@H](C)[C@H](OCc1ccccc1)C(C)C,nt,8%[21 µM],nt,nt,nt,nt
CC(=O)Nc1ccc(CN(C)c2c(C)nc3ccc(C(=O)NC4CCN(Cc5ccccc5)CC4)cn23)cc1,nt,nt,nt,?,?,-11
CN1CCN(c2ncc3c(n2)CCN(Cc2ccc(Br)s2)C3)CC1,nt,-1%,nt,15µM*,23µM*,nt
